Bioassay records as filed in PubChem BioAssay.
The entries come from a sample that favours hits as a whole.
Tb PYK inh – qHTS of Trypanosoma Brucei Inhibitors; pyruvate kinase (Trypanosoma brucei), Q57TT1; TbPYK enzyme, Kinase-Glo Plus ATP luminescence, 45 min; Potency, µM (top dose mostly 76.8 µM), for the others: at the highest dose activity, negative = inhibition, actives largely listed as inhibitors; 0.12% of 410,000 active; AID 624173, 2012; further: potency means the concentration at half of the fitted maximal effect; on the % scale 0 is the no-effect control and ±100 the full control effect; nearly all actives have a fitted effect of over 50% in size
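ADP (130 uM final) triggers the TbPYK reaction after compound addition; incubation is 45 min at room temperature. Kinase-Glo Plus is then added and luminescence imaged. Normalized data are fitted to concentration-effect curves.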
CHX counter – Cycloheximide Counterscreen for Small Molecule Inhibitors of Shiga Toxin; 12% of 300,000 active; cell reporter, cycloheximide protein synthesis inhibition counterscreen; max response, %; in the data active means max response mostly above about 13%, no sharp cut-off; inactive means mostly below about 14%; further: read at 38.3 µM for the half of the compounds with a filed dose; 0% is about no effect
Giardia FBPA inh – qHTS Assay for Inhibitors of Fructose-1,6-bisphosphate Aldolase from Giardia Lamblia; purified Giardia FBPA; A8B2U2; 0.71% of 290,000 active; Potency, µM (top dose mostly 59.6 µM), inactives show top-dose activity, negative = inhibition, actives largely listed as inhibitors; further: potency means the concentration at half of the fitted maximal effect; on the % scale 0 is the no-effect control and ±100 the full control effect; nearly all actives have a fitted effect of over 55% in size
Target sequence (A8B2U2 whole entry, looked up): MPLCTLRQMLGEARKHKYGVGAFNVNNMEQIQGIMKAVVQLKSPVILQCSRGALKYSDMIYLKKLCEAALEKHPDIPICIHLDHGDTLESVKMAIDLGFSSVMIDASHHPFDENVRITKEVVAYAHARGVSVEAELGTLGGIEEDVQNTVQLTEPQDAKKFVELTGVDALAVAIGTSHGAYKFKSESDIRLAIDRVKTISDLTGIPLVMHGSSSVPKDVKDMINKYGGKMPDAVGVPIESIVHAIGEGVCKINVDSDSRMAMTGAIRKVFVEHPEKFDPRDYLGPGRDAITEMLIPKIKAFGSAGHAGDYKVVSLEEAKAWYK
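Giardia FBPA (40 nM reagent) was preincubated 10 min at RT with compound (up to 57.5 uM final), then substrate plus GAPDH/TPI/NAD/arsenate coupling system with diaphorase/resazurin was added; resorufin fluorescence (525/598 nm) was read after 20 min.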
LmPK inh – qHTS Assay for Inhibitors of Leishmania Mexicana Pyruvate Kinase (LmPK); Q27686; purified LmPK, Kinase-Glo ATP luminescence, 1 h; Potency, µM (series often up to 57.5 µM), for the others: at the highest dose activity change, negative = inhibition, usual class: inhibitors; 0.37% of 290,000 active; AID 1721, 2009; further: potency means the concentration at half of the fitted maximal effect; on the % scale 0 is the no-effect control and ±100 the full control effect
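0.1 nM LmPK, 0.5 mM PEP, 0.1 mM ADP; 50 mM imidazole pH 7.2, 7 mM MgCl2, 50 mM KCl; 1 h RT. Kinase-Glo luminescence readout, normalized to no-enzyme (full inhibition) and uninhibited wells.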
RE007 growth inh – qHTS Assay for Inhibitors of the HIV-1 protein Vpr; 0.21% of 360,000 active; AID 651644, 2012; S. pombe RE007 Vpr strain, BacTiter-Glo ATP luminescence, 24 h; Potency, µM (doses to about 92.2 µM), inactives show at the highest dose activity change, negative = less growth, most hits filed as inhibitors; active means well fitted falling curve with a large enough effect; inconclusive means small, poorly fitted or top-dose-only effect; inactive means no such curve, though single readings can be large or run the other way; further: potency means the concentration at half of the fitted maximal effect; on the % scale 0 is the no-effect control and ±100 the full control effect; nearly all actives have a fitted effect of over 50% in size
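Fission yeast strain RE007, carrying one chromosomally integrated HIV-1 vpr copy, was seeded at OD 0.01 in PMG+AL medium with 23 nL pinned compound. After 24 h at 30 °C and 99% humidity, viability was read by BacTiter-Glo luminescence.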
Shiga inhibitor – A qHTS for Small Molecule Inhibitors of Shiga Toxin. inhibition, % at 38.7 µM. Vero cells, Shiga toxin protein synthesis inhibition reporter. AID 2315, 2010. 9.2% of 290,000 active; in the data active means inhibition mostly above about 28%, no sharp cut-off; inactive means mostly below about 43%; further: 0% is about no effect
The depositor's hits bear a star; ? = inconclusive; · = no result shown; + = active, no number; [ ] = remark or other dose. Unless noted, the call rests on the fitted dose curve; in most records, active means well fitted curve in the direction sought with a large enough effect; inconclusive means small, poorly fitted or top-dose-only effect, or another doubt; inactive means no such curve, though single readings can be large; an effect the other way counts as inactive or inconclusive.

SMILES	Tb PYK inh	CHX counter	Giardia FBPA inh	LmPK inh	RE007 growth inh	Shiga inhibitor
CC(C)c1ccc(Nc2nc(CC(=O)O)cs2)cc1	0.0%	48.6*	-4.2%	-6.0%	-4.9%	108.2*
COCCOC1CCN(C(=O)C2CCC(=O)N(CCc3cccc(F)c3)C2)CC1 (configuration not stated)	-6.1%	4.2	2.0%	-0.5%	6.2%	-4.4
O=C(CCN1C(=O)c2ccccc2C1=O)Nc1ccc2c(c1)OCCO2	-2.4%	18.1*	-8.8%	-6.7%	-0.9%	+
Cc1cccc(NC(=S)N/N=C/c2cccc(O)c2)c1C	-5.8%	19.0*	-5.6%	2.8%	7.1%	22.6
CC(=O)Nc1cccc(NC(=O)COc2ccccc2C)c1	7.6%	20.3*	-8.3%	-2.4%	4.4%	32.9*
Nc1n[nH]c(N)c1N=Nc1ccccc1F	-1.0%	16.9*	7.0%	-4.5%	6.9%	24.2
O=C(CC1Nc2ccccc2NC1=O)c1ccccc1 (configuration not stated)	·	31.3*	-11.0%	0.5%	·	46.2
O=C(COc1ccc(F)cc1)Nc1ccc2c(c1)OCCO2	8.3%	43.8*	3.6%	-6.0%	11.4%	69.9*
CCOC(=O)N1CCC(Nc2nc3ccccc3n3nnnc23)CC1	2.8%	18.9*	6.1%	-3.6%	28.2%	53.9
c1coc(-c2nc3cc4ccccc4cc3nc2-c2ccco2)c1	·	25.5*	·	·	·	66.2*
CSc1ncc(C(=O)Nc2ccc(C(C)=O)cc2)c(-c2ccccc2)n1	0.0%	40.6*	17.3%	2.1%	4.1%	51.4*
CCc1ccc(NC(=O)c2ccc(NS(=O)(=O)c3c(C)noc3C)cc2)cc1	-2.0%	·	·	·	·	·
NC(=S)N/N=C/c1ccc(C(F)(F)F)cc1	-9.8%	6.7	?	-1.5%	-4.4%	9.5
C=CCn1c(N)c(C(=O)NCCC2=CCCCC2)sc1=S	?	49.2*	7.3%	2.2%	-8.3%	105.6*
Cc1cccnc1NC(=O)CCCc1c[nH]c2ccccc12	2.6%	3.0	·	-1.6%	-1.3%	-3.0
CC(=O)Nc1ccccc1NC(=O)C/C(C)=N/NC(=O)C1CCCCC1	3.8%	14.6	3.5%	-2.8%	9.7%	1.7
Cc1nnc(SCc2nc3ccccc3[nH]2)s1	2.1%	-2.0	-12.2%	-1.4%	24.9%	17.2
CCCN(CCC)S(=O)(=O)c1ccc2c(c1)N(CC(=O)NC(C)c1ccccc1)C(=O)CS2 (configuration not stated)	-2.5%[15.4 µM]	·	·	·	·	·
CC(=O)c1ccc(N=Nc2c(C)[nH][nH]c2=O)cc1	-14.8%	·	·	·	3.8%	·
O=C(O)c1cccc(NC(=S)N/N=C/c2ccccc2OCc2ccc(Br)cc2)c1	-12.5%	15.9*	4.0%	1.5%	10.3%	69.0
COc1ccc(NC(c2ccccc2)P(=O)(Oc2ccccc2)Oc2ccccc2)cc1 (configuration not stated)	-5.7%	10.6*	-8.2%	4.7%	0.1%	-2.6
CCOC(=O)c1cccc(NC(=O)CCC(=O)N2CC(C)Oc3ccc(C)cc32)c1 (configuration not stated)	2.6%	·	·	·	·	·
CN(C)C=Nc1ncc2c([nH]c3ccccc32)c1C#N	-2.5%	49.8*	-6.6%	-3.0%	-18.0%	36.5
Cc1cc(C)c(C#N)c(Nc2ccc(F)cc2)n1	-0.1%	-1.5	7.3%	-6.4%	-17.4%	-8.6
CCOc1ccc(NC(=O)NC2(C(=O)NCc3ccco3)CCCCC2)cc1	-1.6%	-0.4	0.7%	6.5%	1.1%	-7.4
SMILES	Tb PYK inh	CHX counter	Giardia FBPA inh	LmPK inh	RE007 growth inh	Shiga inhibitor
Cc1cccc(-c2cc3nc4c(c(N5CCOCC5)n3n2)CCCC4)c1	0.3%	32.0*	-6.1%	-8.1%	-16.9%	72.8*
Cc1ccc(Oc2c(C(F)(F)F)oc3c(CN4CCCCC4C)c(O)ccc3c2=O)cc1 (configuration not stated)	-4.1%	·	·	·	·	·
Cc1ccc(C)c(-c2nc3ccc(N)cc3[nH]2)c1	1.7%	14.2*	-9.2%	-16.4%	-8.3%	32.9
CCc1cc(/C(Cc2ccccn2)=N\Nc2ccccc2)c(O)cc1O	-5.0%	1.8	-27.7%	5.4%	27.7%	27.9
O=S1(=O)C2CC3C=CC2(O3)C(O)C(Cc2ccccc2)N1Cc1cccc(C(F)(F)F)c1 (configuration not stated)	·	-3.9	-7.2%	·	·	3.3
Cc1c(CC(=O)N[C@@H](C)C(=O)O)c(=O)oc2cc3c(cc12)CCC(C)(C)O3	2.8%	-1.4	-3.4%	0.5%	5.8%	-6.1
COc1cccc(-c2cc(=O)c3cc(O)ccc3o2)c1	·	·	-0.5%	·	·	·
Cc1cccc(/C(N)=N/OC(=O)c2ccc(Cl)cc2Cl)c1	?	70.2*	0.4%	7.94µM*	-14.8%	72.1*
O=C(O)c1cnc(-c2ccccc2)nc1C(F)(F)F	-5.0%	-2.3	15.0%	2.8%	1.2%	-18.4
Clc1cnc(N/N=C/c2cccs2)c(Cl)c1	5.9%	35.7*	-7.5%	-4.3%	7.2%	127.9*
Cc1noc(NS(=O)(=O)c2ccc(N/C=C/C(=O)c3cccnc3)cc2)c1C	-1.6%	15.8*	3.1%	-3.8%	3.9%	43.0*
Cc1ccc2nc3sc(C(=O)Nc4ccc(F)cc4)cc3cc2c1	1.2%	·	·	·	·	·
CC(=O)Nc1ccc(NC(=O)c2ccc3c(c2)CCN3S(=O)(=O)c2ccc(C)cc2)cc1	-1.0%	·	·	·	·	·
Cc1ncc(CO)c2c1Oc1nc(-c3ccccc3F)nc(SCC(=O)N3CCCCC3)c1C2	-9.9%	·	·	·	·	·
O=C(CCSc1ccc(Cl)cc1)N1CCCCCC1	-1.3%	20.6*	3.0%	-1.1%	?	61.5*
O=C(CSc1nnc(-c2cccs2)o1)N1CCCCC1	-12.6%	47.8*	1.1%	1.2%	-6.0%	113.4*
CCOC(=O)C1CCCN(C2CC(=O)N(c3cccc(C)c3)C2=O)C1 (configuration not stated)	3.8%	-4.1	-20.9%	0.8%	25.1µM*	14.9
O=C(NCCN1CCN(C(=O)c2cccc(OC(F)F)c2)CC1)c1cccc(OC(F)F)c1	4.0%	·	·	·	13.1%	·
Cc1ccccc1CN1CCN(c2nc3ccccc3s2)CC1	-9.7%	50.9*	5.9%	-0.9%	-20.7%	62.9*
COc1ccc(N=Cc2nc(-c3ccco3)oc2O)cc1	-5.3%	50.7*	-3.1%	-13.9%	?	101.8*
CCCc1nc2ccccc2[nH]1	4.8%	-2.1	-27.5%	-5.0%	15.8%	22.8
Cc1cccc(Nc2nnc(SCc3cn4ccsc4n3)s2)c1	-6.2%	20.4*	-0.8%	-17.3%	4.2%	22.1
C=COCCNC(=S)Nc1cccc(Cl)c1	-5.4%	-1.1	-4.4%	2.8%	3.1%	1.5
CC1C(=O)N(S(=O)(=O)c2ccc([N+](=O)[O-])cc2)[C@H]1c1ccc2ccccc2c1 (some centres not stated)	·	8.6	9.8%	·	·	22.7
CCCn1nnc(NC(=O)c2sc3ccccc3c2Cl)n1	7.5%	41.2*	-0.1%	-9.6%	?	99.7*
Cc1nc2cc(NC(=O)c3ccc(S(=O)(=O)N(C)c4ccccc4)cc3)ccc2o1	-11.0%	30.4*	-0.7%	-5.2%	14.1%	126.1*
